According to PubChem BioAssay AID602376 (Johns Hopkins Ion Channel Center, 2012):
Results with a measured potency or affinity are listed apart. Inconclusive results are not listed. The source made the active and inactive calls.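 Rule for the calls: active = raises choline transporter activity at one or more tested doses and gives a fitted dose-response curve; inconclusive = no clear call, values can overlap the other calls; inactive = no choline transporter activation at any dose, or no curve.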

These compounds were tested against High affinity choline transporter 1 (Homo sapiens) (UniProt Q9GZV3) (assay: human choline transporter potentiators, potency – cell-based, 10-point CRC, membrane potential dye, dose response (AID 602376)). Conditions: HEK293-CHT, choline-induced membrane potential dye, cells express CHT LV-AA mutant; series mostly up to 67 µM.
High affinity choline transporter 1 (Homo sapiens), sequence (Q9GZV3 whole entry, looked up): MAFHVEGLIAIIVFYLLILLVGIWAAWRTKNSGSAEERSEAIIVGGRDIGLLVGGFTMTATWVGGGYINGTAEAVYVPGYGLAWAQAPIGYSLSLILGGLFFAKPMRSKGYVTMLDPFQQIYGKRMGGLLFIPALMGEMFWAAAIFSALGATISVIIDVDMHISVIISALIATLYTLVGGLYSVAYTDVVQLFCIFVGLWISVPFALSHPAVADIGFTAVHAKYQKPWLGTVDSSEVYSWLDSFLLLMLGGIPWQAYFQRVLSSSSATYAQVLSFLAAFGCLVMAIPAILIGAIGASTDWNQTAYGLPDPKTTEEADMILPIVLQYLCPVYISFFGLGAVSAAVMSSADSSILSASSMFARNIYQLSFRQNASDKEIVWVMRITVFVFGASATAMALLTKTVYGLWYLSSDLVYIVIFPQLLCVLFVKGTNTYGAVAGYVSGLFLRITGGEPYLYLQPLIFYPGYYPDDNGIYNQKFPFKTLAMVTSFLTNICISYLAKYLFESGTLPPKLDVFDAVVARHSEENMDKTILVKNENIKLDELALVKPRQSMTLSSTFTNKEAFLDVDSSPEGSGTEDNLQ

outcome, inactive:
COc1cc(-c2noc(C)c2C#Cc2ccccn2)cc(OC)c1OC, COc1ccc(C(N)c2nccc3cc(OC)c(OC)cc23)cc1OC (stereo not given), O=C(NCCC1=CCCCC1)C1CCN(Cc2cnn(-c3ccccc3)c2-n2cccc2)CC1, COc1ccc(-c2c3c(=O)n(C)c(=O)n(C)c3cn2C2CCCCC2)cc1, COc1ccc(-c2noc(CSc3nc4ccccc4c(=O)n3-c3ccccc3)n2)cc1OC
